Measured values published in the antibiotic and cytotoxicity screens of Wong et al. (2023).
In all, about 39,000 compounds went through this assay and about 3,300 (8.5%) were called active. Many of the other results were omitted from the sample, so actives are more common in it than they were.

Tested on: HepG2
Assay: cytotoxicity call (relative viability < 0.9)
Conditions: 10 µM

Q: With `COc1ccc(CNC(=O)N(C)C[C@@H]2OCc3ccccc3-c3c(n(C)c4ccccc34)C(=O)N([C@@H](C)CO)C[C@H]2C)cc1` as the compound, how does the cytotoxicity call read?
A: inactive

Q: Which cytotoxicity call does the source give for `C[C@H](CO)N1C[C@H](C)[C@@H](CN(C)C(=O)Cc2ccncc2)Oc2cc(-c3cncnc3)ccc2S1(=O)=O` here?
A: inactive

Q: `C[C@@H](NC(=O)C[C@@H]1C=C[C@H](NC(=O)CN2CCOCC2)[C@H](CO)O1)c1ccccc1` was tested. Which cytotoxicity call did it give?
A: inactive

Q: How did the cytotoxicity call turn out when `Cc1ccc(S(=O)(=O)N(C)C[C@H]2OCCCC[C@@H](C)Oc3ccc(NC(=O)Nc4ccc(C(F)(F)F)cc4)cc3C(=O)N([C@@H](C)CO)C[C@H]2C)cc1` was run?
A: inactive

Q: For `COc1ccc([C@@H](NC(=O)C2CCN(CCOc3ccc(Cl)cc3Cl)CC2)c2ccccn2)cc1`, which cytotoxicity call is on record?
A: inactive

Q: For `COc1ccc(S(=O)(=O)Nc2cccc3c2O[C@H](CN(C)C(=O)Nc2c(C)noc2C)[C@H](C)CN([C@H](C)CO)C3=O)cc1`, which cytotoxicity call is on record?
A: inactive

Q: For `Cn1cnc(S(=O)(=O)N2C[C@H](O)COC[C@@H]3O[C@H](CC(=O)NC4Cc5ccccc5C4)CC[C@H]32)c1`, which cytotoxicity call is on record?
A: inactive

Q: For `C[C@@H]1CCCCO[C@@H](CN(C)C(=O)Nc2ccc3c(c2)OCO3)[C@H](C)CN([C@@H](C)CO)C(=O)c2cc(NS(=O)(=O)c3ccc(F)cc3)ccc2O1`, which cytotoxicity call is on record?
A: inactive

Q: How did the cytotoxicity call turn out when `O=C(Nc1ccc(C(F)(F)F)cc1)Nc1ccc2c(c1)[C@@H]1C[C@H](CC(=O)N3CCc4ccccc4C3)O[C@@H](CO)[C@@H]1O2` was run?
A: inactive

Q: Which cytotoxicity call does the source give for `C=CCC[C@@H](Cc1ccc(F)cc1)C(=O)OC[C@@H]1CCCN1C(=O)[C@H](CC=C)CC(=O)N(CCO)Cc1ccccc1` here?
A: inactive

Q: For `CC(C)C(C)C=CC(C)C1CCC2C3=CC=C4CC(O)CCC4(C)C3CCC21C` (stereo not given), which cytotoxicity call is on record?
A: inactive

Q: How did the cytotoxicity call turn out when `Cn1cnc(S(=O)(=O)N[C@@H]2C=C[C@@H](CC(=O)Nc3ccccc3)O[C@@H]2CO)c1` was run?
A: inactive

Q: For `NC(=O)Cn1nnc(-c2ccccc2)n1`, which cytotoxicity call is on record?
A: inactive

Q: Which cytotoxicity call does the source give for `CCC(=O)N[C@@H]1C=C[C@@H](CC(=O)OC)O[C@@H]1CO` here?
A: inactive

Q: For `C[C@H]1CN([C@@H](C)CO)S(=O)(=O)c2ccc(C#Cc3ccccc3F)cc2O[C@@H]1CN(C)C(=O)c1ccc2c(c1)OCO2`, which cytotoxicity call is on record?
A: inactive

Q: Which cytotoxicity call does the source give for `O=C1[C@@H]2[C@H](C(=O)N1c1ccccc1)C13COC[C@H](c4ccccc4)N1C(=O)C2(C(=O)NCCc1c[nH]c2ccccc12)O3` (stereo not given in full) here?
A: inactive

Q: How did the cytotoxicity call turn out when `C[C@H]1O[C@@H](n2cc(F)c(=O)[nH]c2=O)[C@H](O)[C@@H]1O` was run?
A: inactive

Q: How did the cytotoxicity call turn out when `COC(=O)C1=C(C)NC(C)=C(C(=O)OCC(C)C)C1c1ccccc1[N+](=O)[O-]` (stereo not given) was run?
A: inactive

Q: `COc1ccc(CN(C)C[C@H]2Oc3c(NC(=O)Nc4ccc(C(F)(F)F)cc4)cccc3C(=O)N([C@@H](C)CO)C[C@H]2C)cc1` was tested. Which cytotoxicity call did it give?
A: active

Q: `C[C@@H]1CN([C@H](C)CO)C(=O)c2cc(NS(=O)(=O)c3cn(C)cn3)ccc2O[C@@H](C)CCCCO[C@@H]1CN(C)C` was tested. Which cytotoxicity call did it give?
A: inactive

Q: Which cytotoxicity call does the source give for `COc1ccc(C#Cc2ccc3c(c2)[C@]2(C(=O)N3)[C@H](c3ccc(O)cc3)N3[C@H](c4ccccc4)[C@H](c4ccccc4)OC(=O)[C@H]3[C@@H]2C(=O)N2CCCCCCC2)cc1` here?
A: inactive

Q: How did the cytotoxicity call turn out when `Nc1cccc(O)c1` was run?
A: inactive

Q: With `Cc1noc(C)c1NC(=O)Nc1ccc2c(c1)C(=O)N([C@@H](C)CO)C[C@@H](C)[C@@H](CN(C)C(=O)Nc1ccc(F)cc1)OCCCC[C@@H](C)O2` as the compound, how does the cytotoxicity call read?
A: inactive

Q: How did the cytotoxicity call turn out when `COc1ccc(NC(=O)N(C)C[C@@H]2Oc3ncc(Br)cc3C(=O)N([C@H](C)CO)C[C@@H]2C)cc1` was run?
A: inactive

Q: With `Cc1noc(C)c1NC(=O)Nc1ccc2c(c1)C(=O)N([C@H](C)CO)C[C@H](C)[C@@H](CN(C)C(=O)Nc1c(C)noc1C)OCCCC[C@H](C)O2` as the compound, how does the cytotoxicity call read?
A: inactive

Q: For `C[C@H](CO)N1C[C@H](C)[C@@H](CN(C)Cc2ccc(Oc3ccccc3)cc2)Oc2ccc(NC(=O)CCC(F)(F)F)cc2C1=O`, which cytotoxicity call is on record?
A: inactive

Q: How did the cytotoxicity call turn out when `C[C@H]1CC/C=C\[C@H]2O[C@@]34C=CCN(Cn5nnc6ccccc65)C(=O)[C@H]3N(CCCO)C(=O)[C@@H]4[C@@H]2C(=O)O1` was run?
A: inactive

Q: With `C[C@@H]1CN([C@@H](C)CO)C(=O)c2cccc(NC(=O)Nc3ccc(C(F)(F)F)cc3)c2O[C@H]1CN(C)Cc1ccc2c(c1)OCO2` as the compound, how does the cytotoxicity call read?
A: inactive

Q: Which cytotoxicity call does the source give for `C[C@@H]1CN([C@H](C)CO)C(=O)Cc2cc(NC(=O)Nc3ccc(C(F)(F)F)cc3)ccc2O[C@@H]1CN(C)Cc1ccc2c(c1)OCO2` here?
A: active

Q: For `COc1ccc(C(=O)Nc2ccc3c(c2)C(=O)N(C)[C@H]2CC[C@H](CC(=O)NCC4CC4)O[C@@H]2CO3)cc1`, which cytotoxicity call is on record?
A: inactive

Q: For `C[C@@H]1CCCCO[C@@H](CN(C)Cc2ccc(C(F)(F)F)cc2)[C@H](C)CN([C@H](C)CO)C(=O)c2cc(NC(=O)c3ccccc3)ccc2O1`, which cytotoxicity call is on record?
A: inactive

Q: For `CNC(=O)CN(C#N)c1nc(N(C)C)nc(N(C)C)n1`, which cytotoxicity call is on record?
A: inactive

Q: `C[C@@H]1CCCCO[C@@H](CN(C)S(=O)(=O)c2ccc(F)cc2)[C@H](C)CN([C@@H](C)CO)C(=O)c2cc(NC(=O)Nc3ccc(C(F)(F)F)cc3)ccc2O1` was tested. Which cytotoxicity call did it give?
A: inactive

Q: Which cytotoxicity call does the source give for `C[C@H](CO)N1C[C@H](C)[C@H](CN(C)S(=O)(=O)c2cccs2)Oc2c(NC(=O)c3ccncc3)cccc2C1=O` here?
A: inactive

Q: How did the cytotoxicity call turn out when `Cc1noc(C)c1S(=O)(=O)Nc1ccc2c(c1)CC(=O)N([C@@H](C)CO)C[C@@H](C)[C@H](CN(C)S(=O)(=O)c1cccs1)O2` was run?
A: inactive

Q: With `O=C(NC1CC1)[C@@H]1c2ccccc2C(=O)N(Cc2cc(C(F)(F)F)cc(C(F)(F)F)c2)[C@H]1c1ccc(CO)cc1` as the compound, how does the cytotoxicity call read?
A: inactive

Q: `COc1ccc(CN(C)C[C@@H]2OCCCC[C@@H](C)Oc3ccc(NS(=O)(=O)c4ccc(F)cc4)cc3C(=O)N([C@@H](C)CO)C[C@H]2C)cc1` was tested. Which cytotoxicity call did it give?
A: inactive

Q: With `CC(C)(C)c1ccc(CSCc2nc3ccccc3[nH]2)cc1` as the compound, how does the cytotoxicity call read?
A: active

Q: For `C[C@@H]1CN([C@@H](C)CO)C(=O)c2cc(NC(=O)CCC(F)(F)F)ccc2O[C@@H](C)CCCCO[C@H]1CN(C)Cc1ccncc1`, which cytotoxicity call is on record?
A: inactive

Q: With `CC(C)NCCCn1c(Sc2cc3c(cc2I)OCO3)nc2c(N)ncnc21` as the compound, how does the cytotoxicity call read?
A: active

Q: Which cytotoxicity call does the source give for `CC1(COc2ccc3c(c2)ncn3-c2ccc3cccc(N4CCC(N)CC4)c3n2)COC1` here?
A: active

Q: For `Cc1noc(C)c1NC(=O)Nc1ccc2c(c1)C(=O)N([C@@H](C)CO)C[C@H](C)[C@@H](CN(C)C(=O)Nc1ccc(F)cc1)OCCCC[C@@H](C)O2`, which cytotoxicity call is on record?
A: inactive

Q: For `CC(C)NC(=O)Nc1ccc2c(c1)C(=O)N([C@@H](C)CO)C[C@@H](C)[C@@H](CN(C)C(=O)Nc1cccc3ccccc13)OCCCC[C@@H](C)O2`, which cytotoxicity call is on record?
A: inactive

Q: How did the cytotoxicity call turn out when `O=C(C[C@H]1C=C[C@@H](NC(=O)CN2CCOCC2)[C@H](CO)O1)NCCc1ccncc1` was run?
A: inactive

Q: With `Cc1ccc(-c2ccc3c(c2)O[C@@H](CN(C)C(=O)CN(C)C)[C@H](C)CN([C@@H](C)CO)S3(=O)=O)cc1` as the compound, how does the cytotoxicity call read?
A: inactive

Q: Which cytotoxicity call does the source give for `C[C@@H]1CN([C@H](C)CO)C(=O)c2cc(NS(=O)(=O)c3ccccc3)ccc2O[C@@H]1CN(C)Cc1ccc(-c2ccccc2)cc1` here?
A: inactive

Q: `C[C@@H]1CN([C@@H](C)CO)C(=O)Cc2cc(NC(=O)Nc3ccc(C(F)(F)F)cc3)ccc2O[C@H]1CN(C)S(C)(=O)=O` was tested. Which cytotoxicity call did it give?
A: inactive

Q: With `COc1ccc(S(=O)(=O)Nc2cccc3c2O[C@H](CN(C)S(=O)(=O)c2c(C)noc2C)[C@@H](C)CN([C@H](C)CO)C3=O)cc1` as the compound, how does the cytotoxicity call read?
A: inactive

Q: `C[C@@H]1CN([C@@H](C)CO)C(=O)c2cc(NC(=O)Nc3cccc4ccccc34)ccc2O[C@@H]1CN(C)Cc1ccccc1` was tested. Which cytotoxicity call did it give?
A: active

Q: For `COc1ccc(CN(C)C[C@H]2OCCCC[C@H](C)Oc3ccc(NS(=O)(=O)c4ccc(OC)cc4)cc3C(=O)N([C@H](C)CO)C[C@@H]2C)cc1`, which cytotoxicity call is on record?
A: inactive

Q: Which cytotoxicity call does the source give for `C[C@@H]1CCCCO[C@H](CN(C)S(=O)(=O)c2ccc(Cl)cc2)[C@@H](C)CN([C@@H](C)CO)C(=O)c2cc(NC(=O)C3CCCCC3)ccc2O1` here?
A: inactive

Q: How did the cytotoxicity call turn out when `COc1cccc(NC(=O)N(C)C[C@H]2Oc3cc(C#CC4(O)CCCC4)ccc3S(=O)(=O)N([C@H](C)CO)C[C@@H]2C)c1` was run?
A: inactive

Q: `C[C@H]1CN([C@@H](C)CO)C(=O)Cc2cc(NS(=O)(=O)c3ccc(Cl)cc3)ccc2O[C@@H]1CN(C)Cc1ccc(Oc2ccccc2)cc1` was tested. Which cytotoxicity call did it give?
A: active

Q: How did the cytotoxicity call turn out when `N#C[C@H](c1ccccn1)N1CCOCC1` was run?
A: inactive

Q: Which cytotoxicity call does the source give for `CCCCNc1ccc(C(=O)OCCN(C)C)cc1.Cl` here?
A: active
